ClpP mod: qHTS Assay for Activators of ClpP. AID 651965, 2013. ATP-dependent Clp protease proteolytic subunit (Bacillus subtilis (strain 168)), P80244. Potency, µM (top dose mostly 57.5 µM). hit rate 1.9% among 340,000. purified B. subtilis ClpP, FRET peptide cleavage, 20 min; active = well fitted falling curve with a large enough effect; inconclusive = small, poorly fitted or top-dose-only effect; inactive = no such curve, though single readings can be large or run the other way; also: the source files actives as falling curves though it sought activators and does not explain the sign; nearly all actives have a fitted effect of over 65% in size
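FRET quenching reversal measured ClpP activation: 10 microg/mL B. subtilis ClpP at pH 8 with the FRET-FV decapeptide, read at 430 nm after 320 nm excitation. The 20-min minus 0-min signal was scaled between DMSO/no-enzyme wells and ADEP (5.8 microM final).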
uPA generation: qHTS for Inhibitors of Cell Surface uPA Generation; cell surface uPA generation assay, qHTS; Potency, µM (titrated, usually from 38.3 µM), hits mostly inhibitors; hit rate 0.31% among 330,000; active = well fitted inhibition curve with a large enough effect; inconclusive = small, poorly fitted or top-dose-only effect; inactive = no such curve, though single readings can be large or run the other way; tested in mouse RAW 264.7 cells; also: nearly all actives have a fitted effect of over 55% in size
Sfp inh: qHTS Assay for Inhibitors of Bacillus subtilis Sfp phosphopantetheinyl transferase (PPTase) | 4'-phosphopantetheinyl transferase ffp (Bacillus subtilis), Q9F4F7 | Biochemical Sfp PPTase activity, qHTS | Potency, µM, hits mostly inhibitors | hit rate 3.5% among 310,000 | AID 1490, 2009;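 also: the enzyme is Sfp with the accession as filed and its product quenches rhodamine fluorescence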
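Reaction rates are the 30-min fluorescence difference (ex 525, em 598 nm) in wells containing 15 nM Sfp, 5 uM rhodamine-CoA and 12.5 uM BHQ-2-YbbR at pH 7.6 with 10 mM MgCl2.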
TCR act: Activators of T cell receptors: qHTS campaign; Potency, µM (doses to about 9.22 µM), hits mostly activators; 330,000 tested, under 10 active; AID 504894, 2011; primary human leukocytes, anti-CD3, IL-2 HTRF, 48 h
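TCR engagement came from a-CD3 beads alone, with compounds added to primary human leukocytes for 48 hr. Secreted IL-2 bridged europium cryptate- and d2-labelled anti-IL-2 antibodies, giving FRET emission at 665nm after 320nm excitation.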
Numbers stand for hits; - = inactive; ? = inconclusive; . = no result shown. Rows were chosen to be rich in hits. Some 4.2% of all compounds tested hit in one or more screens of this group. Unless noted, calls follow the shape of the dose curve; as a rule, active = well fitted curve in the direction sought with a large enough effect; inconclusive = small, poorly fitted or top-dose-only effect, or another doubt; inactive = no such curve, though single readings can be large; an effect the other way counts as inactive or inconclusive.

SMILES	ClpP mod	uPA generation	Sfp inh	TCR act
Cc1cc(-c2csc(NC(=O)c3cccc(S(=O)(=O)N(C)C)c3)n2)c(C)n1-c1ccccc1	14µM	-	-	-
CN1\C(=C/C=C/C=C/C=[N+](C)C)C(C)(C)c2ccccc21	-	?	56µM	-
O=C(NN1C(=O)/C(=C/C=C/c2ccco2)SC1=S)c1ccccc1O	.	-	56µM	-
CCOC(=O)c1nc2cc3n(c(CC(C)C)c-2c1C)CC(C)=C3C	28µM	-	-	-
CCn1c(=O)c2c(n3c(=S)[nH]nc13)-c1ccccc1CC21CCCCC1	.	-	17.8µM	-
C=CCn1c(O)c(N=NC(=O)OC(C)(C)C)c2ccccc21	-	-	-	-
Cc1ccc(-c2cc(C(=O)NC3=NCCS3)c3cc(Br)ccc3n2)o1	.	.	-	.
O=C(CC(Sc1ccc(Br)cc1)C(=O)O)c1ccc(Br)cc1 (stereo not given)	.	.	35.5µM	.
CCc1nn(CC(=O)NCc2ccco2)c(=O)c2cc3c(OC)cccc3n12	-	.	.	.
CN(C)c1ccc(-c2nnn(Cc3ccccc3Br)n2)cc1	28µM	-	-	-
Cc1ccccc1NC(=O)CN1C(=O)NC(C)(c2ccc3c(c2)OCO3)C1=O (stereo not given)	15.8µM	-	-	-
COc1cc(/C=N/Nc2nn3cnnc3c3ccccc23)ccc1O	-	?	40µM	.
O=S(=O)(c1ccc(F)cc1)c1nc(-c2ccccc2)oc1N1CCOCC1	-	-	-	-
COc1cc(/C=C/c2cc(C(=O)O)c3ccccc3n2)ccc1OC(F)F	-	2.82µM	-	-
Cc1ccc(C2c3c(oc4ccccc4c3=O)C(=O)N2c2ccc(C)cn2)cc1 (stereo not given)	-	.	.	.
Cc1c(-c2ccccc2)nc(N)c(C#N)c1-c1ccco1	-	-	14µM	-
COc1cc2nc(N3CCOCC3)nc(NC3CCN(C)CC3)c2cc1OC	-	.	.	.
CC(=O)OCC1OC(Sc2cccc3cccnc23)C(OC(C)=O)C(OC(C)=O)C1OC(C)=O (stereo not given)	16µM	-	-	-
Cc1ccc(/C=C/C(=O)NCc2ccco2)o1	.	.	31.6µM	-
NN=C1c2cc(S(=O)(=O)NCCO)ccc2-c2ccc(S(=O)(=O)NCCO)cc21	-	.	.	.
O=C1CCCc2c1sc1nc3n(c(=O)c21)CCCCC3	?	-	-	-
CCN(CC)S(=O)(=O)c1ccc2c(c1)N(CC(=O)Nc1cccc(C#N)c1)C(=O)CO2	-	.	.	.
COc1cc(OC)c2c(OC)c(-c3ccc4c(c3)OCO4)c(=O)oc2c1	.	.	-	.
Cc1nc(NC(=O)c2cccnc2Cl)sc1C	-	-	.	-
COc1ccc(C2=NN(C(=O)c3cccs3)C(O)(C(F)(F)F)C2)cc1 (stereo not given)	.	-	45µM	-
SMILES	ClpP mod	uPA generation	Sfp inh	TCR act
COc1ccc2[nH]cc(CCNc3ncncc3-c3ccc(C(=O)N(C)C)cc3)c2c1	.	.	-	.
COc1cccc(C2=Nn3c(nnc3-c3ccccc3C)SC2)c1	.	.	63µM	.
CN(NC1CC(=O)N(c2ccccc2)C1=O)c1ccccc1 (stereo not given)	?	-	45µM	-
Cc1ccc(-n2c(=O)c3ccc(C(=O)NCc4ccccc4Cl)cc3n(Cc3cccc(F)c3)c2=O)cc1	-	.	.	.
CCOc1cc(C(=S)N2CCCC2)ccc1OC	-	-	-	-
Cc1c(Cl)cccc1NC(=O)CSc1ccc(-c2ccccn2)nn1	-	.	.	.
Oc1ccc(Nc2ncnc3c2oc2ccccc23)cc1	-	?	-	-
O=C(c1ccc2c(c1)N(Cc1ccc(Cl)cc1)C(=O)c1ccccc1S2(=O)=O)N1CCCC1	-	.	.	.
CN(C)c1ccc(C(=O)OCC(=O)NC2CCCCCC2)cc1	-	-	-	-
O=C(/C=C/c1ccco1)Nc1nc(-c2ccc(F)c(F)c2)cs1	-	?	22.4µM	-
CCOC(=O)CSc1nc2c(sc(=S)n2-c2ccc(CC)cc2)c(=O)[nH]1	.	-	-	-
Cc1nncn1-c1ccc(C(=O)Nc2cc(F)ccc2F)cc1	-	.	.	.
O=C(c1cccnc1)N1CCN(Cc2cccc(F)c2)CC1	-	-	79µM	-
Cc1ccc2cccc(SCC(=O)N3CCOCC3)c2n1	28µM	-	-	-
OC(c1cc(F)cc(Cl)c1)c1ncc(-c2ccccc2C(F)(F)F)[nH]1 (stereo not given)	-	.	.	.
Cc1ccc(S(=O)(=O)NN2C(=O)c3ccccc3NC2(C)C)cc1	15.8µM	-	-	-
CCCCC1=CC2=C(c3ccco3)C(=O)C(C)(OC(=O)c3ccc(OC)cc3)C(=O)C2=CN1Cc1ccco1 (stereo not given)	-	-	45µM	-
O=C(NCc1ccco1)c1ccc2c(c1)C(=O)N(Cc1ccccc1)C2=O	28µM	-	?	-
CCn1c2ccccc2c2n[nH]c(=S)nc21	-	-	50.1µM	-
O=C(NC(=S)Nc1ncccn1)c1ccc(F)cc1	.	-	16µM	-
CCOc1ccc(CN2CCC(Cc3ccccc3)CC2)cc1	-	-	-	-
CCCc1nc(N2CCOCC2)c(C#N)c2c1CCCC2	31.6µM	-	-	-
C[C@@H]1CCCCO[C@H](CN(C)C(=O)Nc2ccc(C(F)(F)F)cc2)[C@@H](C)CN([C@H](C)CO)C(=O)c2cc(NC(=O)c3ccncc3)ccc2O1	-	.	.	.
CN(C)Cc1nc(-c2cn(C)c3ccccc23)no1	.	.	-	.
CCOc1ccccc1CNC(=O)c1ccc(Cn2c(SCc3ccccc3)nc3cccnc32)cc1	16µM	.	.	.
SMILES	ClpP mod	uPA generation	Sfp inh	TCR act
CCc1ccc(CNC(=O)Cn2c(-c3cccs3)cc3cc(F)ccc32)cc1	-	.	.	.
Cc1ccc2c(C)nc(N/C(N)=N/S(=O)(=O)c3ccccc3)nc2c1	28µM	-	-	-
COC(=O)c1ccc(C(=O)OC)nc1	-	-	-	-
CC(C)C(=O)NC1CC(=O)N(c2ccc3c(c2)OCCO3)C1 (stereo not given)	-	.	.	.
CCCOc1ccc(Cc2nn3c(=O)/c(=C/c4ccco4)sc3nc2=O)cc1	-	-	50µM	-
C=CCOC(=O)C1=C(C)N=c2s/c(=C3\C(=O)N(CC(=O)O)c4ccccc43)c(=O)n2C1c1ccc(OC)cc1 (stereo not given)	-	-	25µM	-
CC(=O)N1c2ccc(S(=O)(=O)N3CCCCCC3)cc2CC1C(=O)NCc1ccccc1F (stereo not given)	-	.	.	.
Clc1ccc(/C=N/Nc2ncnc3ccccc23)cc1Cl	28µM	-	-	-
CCCCOC(=O)Cc1c(O)c2ccccc2[nH]c1=O	?	-	?	-

High-throughput results deposited in PubChem BioAssay by National Center for Advancing Translational Sciences (NCATS).
